Source: PubChem BioAssay (ICCB-Longwood Screening Facility, Harvard Medical School)
Shown is part of a subset that was picked to be rich in hits.
RVFV N-RNA FP: inhibitors of RVFV nucleoprotein–RNA binding, primary screen, biochemical, fluorescence polarization. RVFV N-RNA binding; active compounds read low. % bound, % (no concentration beside the values). hit rate 0.1% among 20,000. AID 651828, 2012; in the data active means % bound below about 75%
Target sequence (P21700 whole entry, looked up): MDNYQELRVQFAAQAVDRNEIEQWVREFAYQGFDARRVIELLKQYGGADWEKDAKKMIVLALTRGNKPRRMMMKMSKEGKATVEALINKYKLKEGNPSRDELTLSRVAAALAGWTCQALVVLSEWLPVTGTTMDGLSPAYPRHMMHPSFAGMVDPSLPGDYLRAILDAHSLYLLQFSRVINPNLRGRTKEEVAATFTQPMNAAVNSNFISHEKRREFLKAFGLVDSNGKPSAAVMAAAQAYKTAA
* hit, by the source's call.

SMILES	RVFV N-RNA FP
CS(=O)(=O)N(CC(=O)Nc1ccc(S(=O)(=O)N2CCCC2)cc1)c1ccc2c(c1)OCO2	94.3
NS(=O)(=O)c1ccc(-c2ccc(C3Nc4ccccc4-c4nc5ccccc5n43)o2)cc1 (configuration not stated)	93.9
O=C(O)c1ccc(-c2ccccc2)cc1	95.5
C=C1C2(C(=O)Nc3ccc(C(=O)OC)cc3)CCC(C2)C1(C)C (configuration not stated)	92.9
CC(C)c1ccc(OCC(=O)N2CCCc3ccccc32)cc1	92.5
Cc1nnc(C)n1N1C(=O)c2cccc3cccc(c23)C1=O	88.3
COc1ccc2ncc(S(=O)(=O)c3ccc(C)c(C)c3)c(N3CCN(C)CC3)c2c1	98.3
NS(=O)(=O)c1ccc(CCN2C(=O)CSC2=S)cc1	94.0
CN1CCc2c(sc(NC(=O)c3ccc(S(=O)(=O)N(C)C)cc3)c2C(N)=O)C1	95.4
COc1ccccc1OC(C)C(=O)NCc1ccccc1 (configuration not stated)	79.2
O=C(NCCSc1ccccc1)c1cc2ccccc2o1	101.0
Cc1ccc2c(c1)NC(=O)c1cc(S(=O)(=O)N3CC(C)OC(C)C3)ccc1O2 (configuration not stated)	93.4
C=CCN1C(=O)CC(=O)NC1=S	102.3
O=C1Nc2ccccc2/C1=C\c1c(Cl)[nH]c2ccccc12	103.1
O=C(CC1S/C(=N/N=C/c2ccco2)NC1=O)Nc1ccc(Cl)cc1 (configuration not stated)	73.1*
COc1cc(NC(C)CCCN)c2ncccc2c1 (configuration not stated)	94.6
COC(=O)c1cc(-c2ccc(OC)cc2)n[nH]1	89.0
O=C(Nc1cccc(-c2ccc(N3CCCC3)nn2)c1)c1ccccc1	88.3
CCOC(=O)/C(C#N)=C/N1CCCC1c1cccs1 (configuration not stated)	92.4
COC(=O)c1nnn(-c2nonc2N)c1CN1CCC(Cc2ccccc2)CC1	97.2
CC(Oc1ccccc1)c1nc2ccccc2n1C (configuration not stated)	84.6
Cc1ccc(-c2nc3ncccc3o2)cc1NC(=O)/C=C/c1ccc(Cl)cc1	92.2
NC1=NC(=O)C(CC(=O)Nc2cccc(C(F)(F)F)c2)S1 (configuration not stated)	93.3
O=C1CC(C(=O)Nc2ccccc2)C2=C(CC(c3ccco3)CC2=O)N1 (configuration not stated)	96.8
CCC(C)N1C(=O)/C(=C\c2cnn(-c3ccccc3)c2)C(=O)NC1=S (configuration not stated)	73.2
SMILES	RVFV N-RNA FP
O=C(Nc1nnc(-c2ccco2)o1)C1=COCCO1	95.8
O=C(Cc1cccs1)Nc1c2c(nn1-c1ccccc1)CSC2	96.5
C=CCn1cc(/C=C(/C#N)c2ccc(F)cc2)c2ccccc21	93.2
c1ccc(-n2nnnc2-c2cnoc2-c2cccs2)cc1	90.3
Brc1ccc2ncnc(N3CCCCCC3)c2c1	92.3
CCCCc1nnc(SCC(=O)Nc2ccccc2)n1CC	86.1
CCNC(=O)CC1S/C(=N\N=C\c2ccc(C)o2)NC1=O (configuration not stated)	95.3
C#CCn1c(=NC(=O)C2CC2)sc2ccccc21	103.3
COc1ccccc1OCCN1CCOCC1	95.6
CCOC(=O)C1=CN(C)C=C(C(=O)OCC)C1c1ccc(C)c(Br)c1	96.4
O=c1c2ccccc2[nH]c(=S)n1/N=C/c1ccccc1	101.1
N#CC(C#N)=Cc1ccc(-c2cccs2)s1	86.2
CCN(CC)CCCC(C)Nc1c2ccc(Cl)cc2nc2ccc(OC)cc12 (configuration not stated)	34.4*
CCS(=O)(=O)Nc1ccc(C(=O)N(C)Cc2ccccc2)cc1	99.1
Cn1nnc(-c2ccc(C(=O)O)cc2)n1	97.8
CC(=O)N1CCc2cc(S(=O)(=O)Nc3cc(C)ccc3C)ccc21	96.5
CC1CC(=O)N(C)c2ccccc2S1 (configuration not stated)	95.8
COc1ccc(O)cc1	99.2
Cc1ccc(S(=O)(=O)N(C)CC(=O)N2CCC(C)CC2)cc1	109.8
Cc1c(Cl)cccc1NC1=CC(=O)CCC1	95.9
COc1ccc2nc3cc(Cl)ccc3c(Nc3cc(CN4CCCC4)c(O)c(CN4CCCC4)c3)c2n1	103.3
N#Cc1c(=N)nc2oc3ccc(Cl)cc3c3c(C#N)c(N)[nH]c1c23	87.1
CN1N=C2c3ccccc3CCC2C1c1cccs1 (configuration not stated)	92.3
CCN(CC)CCNC(=O)c1c(C)[nH]c(/C=C2\C(=O)Nc3ccc(Cl)cc32)c1C	109.2
O=C(NCCS(=O)(=O)N1CCN(c2ccccc2)CC1)c1ccccc1	88.3
SMILES	RVFV N-RNA FP
COc1ccc(N2CC(C(=O)Oc3coc(CSc4ncccn4)cc3=O)CC2=O)cc1 (configuration not stated)	102.3
C[C@H](N)CN1CCc2ccc(Br)cc21	72.1*
CCCC(=O)ON1C(=O)c2cccc3cccc(c23)C1=O	98.1
CC1CCc2cc(F)ccc2N1S(=O)(=O)c1ccc(NC(=O)COCC(=O)O)cc1 (configuration not stated)	109.2
Cc1ccc(C(=O)OCc2ccco2)cc1	103.5
O=C(OCn1nnc2ccccc2c1=O)c1ccccc1	95.1
Cn1c2nc3ccccc3nc2c2c(=O)n(C3CCCC3)cnc21	93.8
Cc1nnc2ccc(-c3ccc(NC(=O)c4ccc5c(c4)OCO5)cc3)nn12	87.8
O=C(Nc1nc2c(s1)COc1ccccc1-2)c1ccc2ncsc2c1	93.4
COc1cc(OC)c2c(O)cc(=O)[nH]c2c1	96.4
CC(CN(C)C)CN1c2ccccc2CCc2ccccc21 (configuration not stated)	93.8
CN(C)c1ccc(NC(=O)NCc2ccccc2)cc1	96.8
O=C1C=C(O)c2cccc3cccc1c23	45.2*
C#CCn1c(=NC(=O)C(C)C)sc2c(C)cc(C)cc21	101.0
O=C(c1ccco1)N1N=C(c2ccccc2)CC1c1ccccc1 (configuration not stated)	90.5
Cn1c(SCCC#N)nnc1-c1cccc(Cl)c1	92.9
CC(C)(C)NC(=O)c1ccccc1NC(=O)c1cccnc1	99.4
COc1ccc(C(=O)CN2CCN(C(=O)CC(C)C)CC2)cc1	95.7
Nc1ccc(-c2ccccc2C(=O)O)cc1	95.4
CCOC(=O)c1c(C)[nH]c(/C=C2\C(=O)Nc3ccccc32)c1C	12.2*
CCNS(=O)(=O)c1ccc(Br)c2ccccc12	92.4
